Data: PubChem BioAssay
Activity calls are given as the source filed them. How the calls were made is not given here.

biological target: Pantothenate synthetase (Mycobacterium tuberculosis (strain ATCC 25618 / H37Rv)) (UniProt P9WIL5); assay: Coupled enzyme confirmation of inhibitors against recombinant Mtb PanC (AID 375); conditions: coupled enzyme assay; at 10 µM, hits give high values;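 further: 0% = full reaction with vehicle and 100% = no enzyme background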
Sequence (P9WIL5 whole entry, looked up): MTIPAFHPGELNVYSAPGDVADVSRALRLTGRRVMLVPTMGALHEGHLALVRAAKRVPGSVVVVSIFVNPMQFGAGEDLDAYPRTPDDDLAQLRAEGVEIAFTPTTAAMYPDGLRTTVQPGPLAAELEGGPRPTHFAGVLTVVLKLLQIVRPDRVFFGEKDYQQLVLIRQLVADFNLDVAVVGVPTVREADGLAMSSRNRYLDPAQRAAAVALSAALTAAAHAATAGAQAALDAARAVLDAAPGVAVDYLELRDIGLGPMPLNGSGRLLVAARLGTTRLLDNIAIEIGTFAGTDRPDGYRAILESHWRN

Compound	inhibition
C=CCc1ccccc1OCCCCN1CCCC1	0% (inactive)
CC1(C)NC(=O)N(CC(O)CN2CCCC2)C1=O (centres undefined)	2% (inactive)
CCN(CC)S(=O)(=O)c1ccc(NC(=O)CN(c2cccc(F)c2)S(C)(=O)=O)cc1	3% (inactive)
CCC(C(=O)O)n1c(C(F)(F)F)nc2ccccc21 (centres undefined)	4% (inactive)
O=C(NC(=O)c1cccc(F)c1)OC[C@@H]1CCCN2CCCC[C@H]12	0% (inactive)
CCOc1ccccc1C1CC(=O)Nc2cc3c(cc21)OCO3 (centres undefined)	0% (inactive)
O=C(O)C1CCCN1C(=O)c1cccs1 (centres undefined)	7% (inactive)
CCN(CC)c1ccc2cc(-c3nc4ccccc4[nH]3)c(=O)oc2c1	0% (inactive)
O=C(CN1CCOCC1)N1CCCc2c1c(=O)oc1ccc(OCc3ccccc3)cc21	4% (inactive)
O=C1CC(N2CCN(c3ccc(Cl)c(Cl)c3)CC2)C(=O)N1 (centres undefined)	0% (inactive)
CC1CN(c2nc3ccccc3nc2C(C#N)C(=O)OC2CCCCC2)CC(C)O1 (centres undefined)	2% (inactive)
COc1ccc(CNC(=O)c2nnn(Cc3ccc(OC)cc3)c2N)cc1	0% (inactive)
OC(CN1CCN(c2ccccn2)CC1)Cn1c2ccccc2c2ccccc21 (centres undefined)	0% (inactive)
O=C(c1ccc(COc2c(F)c(F)c(F)c(F)c2F)o1)N1CCOCC1	4% (inactive)
CS(=O)(=O)N(CC(=O)Nc1cccc(F)c1)Cc1ccccc1	0% (inactive)
O=C(Nc1ccc2c(c1)OCCO2)c1cnc2n(c1=O)CCS2	0% (inactive)
O=c1[nH]c(NCc2ccccc2)nc2c1CCCC2	0% (inactive)
OC(COc1ccccc1)CN1C2=NCCCN2c2ccccc21 (centres undefined)	1% (inactive)
Cc1nc2ccc(F)cc2cc1C(=O)NCC1CCCO1 (centres undefined)	0% (inactive)
CCOc1ccc(NC(=O)CSc2nnnn2CC(=O)O)cc1	0% (inactive)

Compound	inhibition
Cc1cc(NC(=O)CSc2nc3ccsc3c(=O)n2NC(=O)c2ccccc2)no1	1% (inactive)
Cc1nc(SCC(=O)CC(=O)OC(C)C)c(C#N)c(C)c1C	0% (inactive)
CC(=O)Nc1ccc(S(=O)(=O)Nc2nc3ccccc3nc2N2CCCC2)cc1	8% (inactive)
CN1CCN(c2nc3c(c(=O)[nH]c(=O)n3C)n2CCOc2ccccc2)CC1	0% (inactive)
COc1ccc2cc(C#N)c(SCC(=O)N3CCCC3)nc2c1	7% (inactive)
CCCC(=O)O[C@]1(C(=O)CCl)[C@@H](C)C[C@H]2[C@@H]3CCC4=CC(=O)C=C[C@]4(C)[C@@]3(F)C(=O)C[C@@]21C	0% (inactive)
COCCSc1nnc(NC(=O)CSCc2ccccc2)s1	0% (inactive)
Clc1ccccc1OCCCCn1ccnc1	0% (inactive)
O=C(Nc1cnccn1)c1cccs1	0% (inactive)
COc1cc(-c2nc(S(=O)(=O)c3ccc(C)cc3)c(N(C)C)o2)cc(OC)c1OC	3% (inactive)
Cc1cc(NC(=O)CCCC(=O)Nc2ccc(F)cc2)no1	4% (inactive)
CC1CCN(c2c(NCc3ccc(C(=O)N4c5ccccc5CC4C)cc3)c(=O)c2=O)CC1 (centres undefined)	0% (inactive)
Cc1cc(C)n(S(=O)(=O)Cc2ccccc2)n1	0% (inactive)
COc1ccc(CC(NC(C)=O)C(=O)N2CCN(C(=O)N(C(C)C)C(C)C)CC2)cc1 (centres undefined)	0% (inactive)
Cc1ccccc1C(=O)NC1CCN(Cc2nnnn2Cc2ccccc2)CC1	4% (inactive)
Cc1nc2ccccc2nc1OCC(=O)Nc1cc(C(F)(F)F)ccc1N1CCOCC1	0% (inactive)
CC(C)CN(C(=O)c1ccc(=O)n(C)n1)c1nc2ccccc2s1	0% (inactive)
CC(Sc1nnnn1C)C(=O)Nc1ccc(Oc2ccccc2)cc1 (centres undefined)	0% (inactive)
O=S(=O)(c1cccc2nsnc12)N1CCN(c2ncccn2)CC1	0% (inactive)
